Hits are enriched below; roughly 3.5% of the tested compounds scored in any of these assays.
FBW7 act = FBW7 E3 ligase activators, primary screen, biochemical, AlphaScreen, human | hit rate 0.13% among 650,000 | F-box/WD repeat-containing protein 7 (Homo sapiens), Q969H0 | AlphaScreen FBW7–phospho-cyclin E peptide binding, activator screen | normalized activity (activation), % at 26.1 µM | AID 1259310, 2017; in the data active means normalized activity above about 1.9%;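 further: purified mutant Fbw7 with reduced substrate affinity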
GPR151 ag = activators of human GPR151, primary screen, cell-based, PathHunter beta-arrestin, luminescence; activation, % at 11.2 µM; hit rate 1% among 650,000; G-protein coupled receptor 151 (Homo sapiens), Q8TDV0; PathHunter beta-arrestin GPR151 cells; AID 1508602, 2020; in the data active means activation above about 4.9%
MITF primary = MITF inhibitors, primary screen, biochemical, AlphaScreen, human; AlphaScreen MITF homodimerization, bead proximity signal; inhibition, % at 2.6 µM; hit rate 0.91% among 650,000; AID 1259374, 2018; in the data active means inhibition above about 50%
TEAD-YAP inh = TEAD-YAP interaction inhibition, primary screen, TEAD-YAP interaction inhibitor project, luminescence, HEK-TIYL cells. TEAD-Gal4/YAP UAS-luciferase luminescence. inhibition, % at 9.12 µM. hit rate 1.4% among 640,000; in the data active means inhibition above about 32%
Of the large screens only hits and unclear results are named; the others gave an inactive call.

CC(C)CC1(C(=O)O)NC(c2cc(Br)ccc2O)C2C(=O)N(Cc3ccccc3)C(=O)C21 (stereo unspecified)	none
O=C(c1ccccc1)N1CCN(Cc2cccc(Oc3ccccc3)c2)CC1	none
COc1cccc(NC(=O)c2cnc(N3CCN(c4ccccn4)CC3)c3ccccc23)c1	TEAD-YAP inh 62
COC(=O)c1c(-c2ccc(C)c(C)c2)csc1NC(=O)/C=C/C(=O)O	TEAD-YAP inh 33
Cc1ccn2cc(-c3ccc(I)cc3)nc2c1	TEAD-YAP inh 79
O=C1CCCN1CCCNc1nc(Nc2cccnc2)nc2c1ncn2-c1ccsc1	TEAD-YAP inh 46.8
Cc1ccc(-n2nc(C)c(NC(=O)CCl)c2C)cc1C	TEAD-YAP inh 45
COCCCNC(=O)c1cc2c(=O)n3cccc(C)c3nc2n1C	TEAD-YAP inh 55.9
O=C(/C=C/c1ccco1)NC(=S)Nc1ccccc1	none
COc1cc(/C=C/[N+](=O)[O-])ccc1OCc1cccc(C(=O)O)c1	MITF primary 56, TEAD-YAP inh 77
O=C(CNc1ccc(I)cc1)N/N=C/c1ccc(O)cc1O	TEAD-YAP inh 55.9
COc1ccc(Nc2nc(-c3cc4cc(Br)ccc4oc3=O)cs2)cc1OC	none
Cc1ccccc1Cn1nnc2ccccc21	none
CN1CCN(c2ccnc3c(-c4ccccc4F)cnn23)CC1	TEAD-YAP inh 67
O=C(O)c1cccc2c1NC(c1ccccc1)C1CC=CC21 (stereo unspecified)	none
COc1cc(COc2ccc3ccc(=O)oc3c2)cc(OC)c1OC	none
FC(F)(F)c1ccc(Nc2nc(NCCOc3ccccc3)c3ncn(-c4ccccc4)c3n2)cc1	none
CC(C)Oc1ccc(C(=O)Nc2nccs2)cc1	TEAD-YAP inh 52
O=C(Nc1ccc2c(c1)OCCO2)c1ccccc1O	TEAD-YAP inh 56
COc1cc(CN2CCc3nnc(CCc4ccccc4)n3CC2)cc(OC)c1O	none
O=C1CCCN1CCCNc1nc(N2CCCC2CO)nc2c1ncn2-c1ccccc1 (stereo unspecified)	TEAD-YAP inh 47
Cc1nc(NC(C)c2ccccc2)cc(-c2cncc(Br)c2)n1 (stereo unspecified)	none
Cc1cc2ncn(CCC(=O)NC3CCCC3)c2cc1C	none
O=C(Nc1ccc2c(c1)CN(C(=O)C#Cc1ccccc1)CC2)C1CCCO1 (stereo unspecified)	TEAD-YAP inh 61
CC1CCCCN1CC(=O)Nc1ccccc1C(N)=O (stereo unspecified)	none
C=CCc1ccccc1OCC(=O)N/N=C/c1ccc([N+](=O)[O-])cc1	TEAD-YAP inh 33
COc1ccc(C2/C(=C(\O)c3ccc(Cl)cc3)C(=O)C(=O)N2c2nc3ccccc3s2)c(OC)c1 (stereo unspecified)	TEAD-YAP inh 41
Cc1cc(-c2cccc3[nH]c(C(F)(F)F)nc23)nn1C(=O)c1ccncc1	TEAD-YAP inh 34
CC(Nc1nc(-c2ccccc2)c2cc(Br)ccc2n1)C(=O)O (stereo unspecified)	none
CCN1CCN(CC(=O)N/N=C/c2ccc(Cl)cc2)CC1	none
COC(=O)c1ccc(-c2ccc(/C=C(\C#N)c3nc(N)c(C#N)c(N)c3C#N)o2)cc1	FBW7 act 4.7
O=C(c1ccccc1)N1CCN(C(=O)c2cccc(F)c2)CC1	none
CCOC(=O)CN1c2ccccc2NC1C(C#N)c1ccc(OC)cc1 (stereo unspecified)	TEAD-YAP inh 36.5
CC1=NOC(=O)/C1=C/c1ccccc1OS(=O)(=O)c1ccc(C)cc1	MITF primary 70
COc1cc(Nc2nccn3c(-c4ccc(C)cc4)cnc23)cc(OC)c1OC	TEAD-YAP inh 46
O=C(Nc1ccccc1)c1cc(-c2ccccc2)n[nH]1	none
COc1cc(-c2nc(Nc3ccccc3Cl)c3ccccc3n2)cc(OC)c1OC	none
CC(C)Nc1cc(N2CCOCC2)c2noc3c2c1C(=O)c1ccccc1-3	MITF primary 56
Cc1cc(C)c[n+](C(C)C(=O)c2ccc(-c3ccccc3)cc2)c1 (stereo unspecified)	TEAD-YAP inh 71.5
Cc1cc(C)n(Cc2cccc(F)c2)c(=O)c1C#N	none
Cc1cc(-n2cccn2)ccc1CN1CCN(Cc2ccc(F)cc2)C(CCO)C1 (stereo unspecified)	none
CCOC(=O)N1CCN(c2c(NCc3ccc(F)cc3)c(=O)c2=O)CC1	TEAD-YAP inh 54.6
Cc1cc(C(=O)COC(=O)c2cc(Cl)cc(Cl)c2)c(C)n1C	none

Assay outcomes as filed in PubChem.
